MITF primary: MITF inhibitors, primary screen, biochemical, AlphaScreen, human | inhibition, % at 2.6 µM | 0.91% of 650,000 active | AlphaScreen MITF homodimerization, bead proximity signal; in the data active = inhibition above about 50%;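 also: 0% = vehicle wells with protein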
FBW7 activator: FBW7 E3 ligase activators, primary screen, biochemical, AlphaScreen, human; F-box/WD repeat-containing protein 7 (Homo sapiens), Q969H0; normalized activity (activation), % at 26.1 µM; 0.13% of 650,000 active; AlphaScreen FBW7–phospho-cyclin E peptide binding, activator screen; in the data active = normalized activity above about 1.9%;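 also: purified mutant Fbw7 with reduced substrate affinity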
Target sequence (Q969H0 whole entry, looked up): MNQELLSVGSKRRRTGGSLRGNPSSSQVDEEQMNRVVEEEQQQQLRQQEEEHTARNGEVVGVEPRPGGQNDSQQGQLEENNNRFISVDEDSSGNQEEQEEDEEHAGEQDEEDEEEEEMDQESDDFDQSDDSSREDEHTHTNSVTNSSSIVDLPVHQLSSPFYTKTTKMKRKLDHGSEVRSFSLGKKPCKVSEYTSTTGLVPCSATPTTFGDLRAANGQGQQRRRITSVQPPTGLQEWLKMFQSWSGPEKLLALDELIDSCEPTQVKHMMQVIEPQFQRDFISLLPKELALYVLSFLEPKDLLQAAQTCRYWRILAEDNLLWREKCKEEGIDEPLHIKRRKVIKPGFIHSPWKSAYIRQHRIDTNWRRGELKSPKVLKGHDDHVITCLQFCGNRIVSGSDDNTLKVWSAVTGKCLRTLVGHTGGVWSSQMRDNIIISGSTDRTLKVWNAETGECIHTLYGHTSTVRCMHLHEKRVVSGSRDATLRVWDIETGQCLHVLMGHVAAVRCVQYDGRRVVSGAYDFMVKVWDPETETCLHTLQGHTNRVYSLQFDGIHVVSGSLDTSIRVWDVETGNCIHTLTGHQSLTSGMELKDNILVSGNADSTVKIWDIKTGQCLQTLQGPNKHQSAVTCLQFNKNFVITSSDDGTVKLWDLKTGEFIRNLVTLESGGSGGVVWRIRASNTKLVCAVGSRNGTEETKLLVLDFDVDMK
TEAD-YAP block: TEAD-YAP interaction inhibition, primary screen, TEAD-YAP interaction inhibitor project, luminescence, HEK-TIYL cells | inhibition, % at 9.12 µM | 1.4% of 640,000 active | TEAD-Gal4/YAP UAS-luciferase luminescence; in the data active = inhibition above about 32%;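 also: 0% = median of test compound wells and 100% = reference inhibitor wells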
GPR151 activ: activators of human GPR151, primary screen, cell-based, PathHunter beta-arrestin, luminescence; G-protein coupled receptor 151 (Homo sapiens), Q8TDV0; PathHunter beta-arrestin GPR151 cells; activation, % at 11.2 µM; 1% of 650,000 active; AID 1508602, 2020; in the data active = activation above about 4.9%;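 also: 0% = median of compound wells and 100% = cells with positive control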
* hit, by the source's call. Hits are enriched below; roughly 3.5% of the tested compounds scored in any of these assays.

Screening O=C(c1n[nH]c2c1CCC2)N1CCC(n2c(CC3CCCC3)nc3cccnc32)CC1 returned MITF primary -2, FBW7 activator 0, TEAD-YAP block -12 and GPR151 activ 2.
For O=C(COc1ccccc1)Nc1nnc(C2=COCCO2)o1 the results were MITF primary 22, FBW7 activator 0, TEAD-YAP block 7 and GPR151 activ 0.
`O=C(NCCCNc1ccc([N+](=O)[O-])cc1Cl)c1ccc(Br)cc1` gave MITF primary 12, FBW7 activator 0, TEAD-YAP block 5 and GPR151 activ 0.
COc1cccc(N2CCN(C(=O)c3ccc(CS(=O)c4ccc(C)cc4)o3)CC2)c1 (configuration not stated) was read as MITF primary -6, FBW7 activator 0, TEAD-YAP block 63* and GPR151 activ 0.
For Nc1ccc(-c2nc3cc(N)ccc3s2)cc1 the results were MITF primary 5, FBW7 activator 2, TEAD-YAP block 47* and GPR151 activ -5.
`Cc1nc2c(nnn2Cc2ccccc2)c(=O)n1C` gave MITF primary 9, FBW7 activator 0, TEAD-YAP block 6 and GPR151 activ -1.
`O=C(Nc1ccc(-c2nc3ccccc3s2)cc1)C1CC1` gave MITF primary 14, FBW7 activator 0, TEAD-YAP block 79* and GPR151 activ -3.
For Cc1ccc(/C(O)=C/C(=O)C(=O)/C=C(\O)c2ccc(C)cc2)cc1 the results were MITF primary 8, FBW7 activator 0, TEAD-YAP block -12 and GPR151 activ 0.
`Cc1ccccc1-n1ncc(C(C)NC(=O)c2c(C)nc3sccn23)c1C` (configuration not stated) gave MITF primary -4, FBW7 activator 1, TEAD-YAP block 59* and GPR151 activ 0.
Screening O=C(Nc1ccc2c(c1)OCCO2)c1ccc(C(=O)Nc2ccc3c(c2)OCCO3)nc1 returned MITF primary 12, FBW7 activator 0, TEAD-YAP block 65* and GPR151 activ 3.
For Cc1ccc(CN(CC(=O)N2CCOCC2)S(=O)(=O)c2ccc(Cl)cc2)cc1 the results were MITF primary -14, FBW7 activator 0, TEAD-YAP block 9 and GPR151 activ 1.
CN(C)N1C(N)=C(C#N)C(c2ccccc2Cl)C2=C1CC(c1ccccc1)CC2=O (configuration not stated) was read as MITF primary -10, FBW7 activator 0, TEAD-YAP block 39* and GPR151 activ -2.
Cn1c(=O)c2c(ncn2Cc2ccc(C#N)cc2)n(C)c1=O was read as MITF primary 5, FBW7 activator 0, TEAD-YAP block -3 and GPR151 activ 0.
Screening COc1ccc(O)c(/C=N/NC(=S)Nc2cccnc2)c1 returned MITF primary 91*, FBW7 activator 0, TEAD-YAP block -11 and GPR151 activ -2.
For COc1ccc(CCNc2cc(N3CCN(C(C)=O)CC3)ccc2[N+](=O)[O-])cc1OC the results were MITF primary -10, FBW7 activator 0, TEAD-YAP block 46* and GPR151 activ 1.
Cc1cc(C)nc(/N=C(\N)Nc2ccc(C(C)C)cc2)n1 was read as MITF primary -2, FBW7 activator 0, TEAD-YAP block 35* and GPR151 activ 2.
COCCNc1ccc2ncc(-c3cccc(CO)c3)n2n1 was read as MITF primary -17, FBW7 activator 0, TEAD-YAP block 33* and GPR151 activ 0.
Screening O=C1C(N2CCCCC2)=C(N2CCOCC2)C(=O)c2ccccc21 returned MITF primary 5, FBW7 activator 0, TEAD-YAP block 10 and GPR151 activ 0.
CC(C)CC(=O)Nc1ccc(S(=O)(=O)N2CCC(c3nc4ccccc4[nH]3)CC2)cc1 was read as MITF primary 20, FBW7 activator 0, TEAD-YAP block 34* and GPR151 activ 1.

Compound activity as filed in PubChem.
